# ± gives the standard deviation.
# Tests used:
# Conditions in all cases: modulator concentration 10 µM
# [1] = tested on: RAW-Dual (murine macrophage reporter line); assay: NF-kB reporter (SEAP) activity fold change vs agonist alone; higher = enhanced NF-kB activity
# How it was run: (§1)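 RAW-Dual murine macrophage reporter cells were seeded at 50 000 per well in 384-well plates and pre-incubated 1 hour at 37 °C with compound pin-transferred to 10 μM final. After 1 hour, a PRR agonist was added and cells incubated overnight. Supernatant NF-κB (SEAP, QUANTI-Blue, 620 nm absorbance) and IRF (Lucia luciferase, QUANTI-Luc, luminescence) signals were divided by the mean agonist-only control on the same plate to give fold change. Two replicate plates were averaged, with errors by propagation.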
# [2] = tested on: RAW-Dual (murine macrophage reporter line); assay: IRF reporter (Lucia luciferase) activity fold change vs agonist alone; higher = enhanced IRF activity
# How it was run: as §1
# [3] = tested on: RAW-Dual (murine macrophage reporter line); assay: viability score (confluency relative to resting cells, overnight) (fraction); higher = more viable, active = viable (0.7 or more)
# How it was run: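 Two confluency masks, generated with IncuCyte software over all imaged wells, were applied to IncuCyte images of RAW-Dual macrophages. The cells, in 384-well plates, had been exposed overnight to 10 μM final compound. The viability score is confluency as a fraction of resting cells, and a compound met the cutoff only with both masks above 70% of resting cells.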
# [4] = agonist: CpG ODN 1826 0.5 ug/mL
Compound,"NF-kB reporter [1, 4]",NF-kB reporter ([1]; agonist: LPS 0.1 ug/mL),NF-kB reporter ([1]; agonist: MPLA […]),IRF reporter ([2]; agonist: 3'3'-cGAMP 10 ug/mL),IRF reporter ([2]; agonist: LPS 0.1 ug/mL),IRF reporter ([2]; agonist: MPLA […]),viability score [3]
CCS(=O)(=O)c1ccc(-c2cccc(NC(=O)CC3CCCC3)c2)nn1,1.19 ± 0.099,0.932 ± 0.073,1.01 ± 0.029,0.905 ± 0.033,0.973 ± 0.056,0.926 ± 0.13,0.999 (active)
C(#Cc1ccc(C=Nc2nccs2)cc1)c1ccccc1,0.714 ± 0.18,0.935 ± 0.17,0.892 ± 0.1,0.176 ± 0.029,1.09 ± 0.16,1.15 ± 0.17,0.997 (active)
O=C(Cc1ccc(F)cc1)NCC1CCCN1c1ccccc1 (stereo unspecified),1.21 ± 0.11,1.1 ± 0.083,1.09 ± 0.029,0.677 ± 0.043,1.12 ± 0.077,0.893 ± 0.13,0.992 (active)
N#CC1=C(NC(=S)NC(=O)c2ccccc2)c2ccccc2CC12CCCC2,0.535 ± 0.03,0.918 ± 0.07,0.717 ± 0.042,0.792 ± 0.033,1.63 ± 0.1,1.26 ± 0.2,0.982 (active)
Cc1cccc(OCCCSc2nc3ccccc3[nH]2)c1,0.919 ± 0.076,0.973 ± 0.11,1.14 ± 0.11,0.671 ± 0.021,1.28 ± 0.21,1.39 ± 0.24,0.949 (active)
Cc1ccccc1C(=O)N1CC(S(=O)(=O)CC(C)C)C1,0.961 ± 0.082,0.907 ± 0.076,0.854 ± 0.052,1.04 ± 0.071,1.04 ± 0.13,0.899 ± 0.38,1.02 (active)
c1coc(CNc2nc(-c3ccncc3)cs2)c1,0.857 ± 0.073,0.863 ± 0.13,1.25 ± 0.11,0.492 ± 0.03,1.12 ± 0.08,1.14 ± 0.097,0.981 (active)
CN1CCN(CCCN2c3ccccc3Sc3ccc(Cl)cc32)CC1 [Prestw-399],0.442 ± 0.026,0.845 ± 0.073,1.73 ± 0.048,1.23 ± 0.051,1.1 ± 0.085,1.46 ± 0.15,0.114 (inactive)
CCOC(=O)C1=C[C@]2(CC)CCCN3CCc4c(n1c1ccccc41)[C@@H]32,0.825 ± 0.057,0.946 ± 0.077,0.994 ± 0.07,0.998 ± 0.045,1.21 ± 0.15,1.4 ± 0.46,0.949 (active)
CN1CCN(c2ccc(-c3cccc(NC(=O)COc4ccc(Cl)cc4Cl)c3)nn2)CC1,0.46 ± 0.09,0.922 ± 0.086,1 ± 0.13,0.65 ± 0.043,1.16 ± 0.18,1.12 ± 0.29,0.982 (active)
CCCCCCCC(O)CC(CC1CCCCC1)C(=O)NN (stereo unspecified),0.721 ± 0.056,0.912 ± 0.074,0.977 ± 0.093,0.88 ± 0.062,1.19 ± 0.22,1.28 ± 0.28,1.02 (active)
CCC(C)NS(=O)(=O)c1ccc([N+](=O)[O-])cc1 (stereo unspecified),1.13 ± 0.11,1.05 ± 0.075,0.977 ± 0.034,0.883 ± 0.05,1.13 ± 0.1,1.18 ± 0.14,0.998 (active)
CC1ON(c2ccc(Cl)c(Cl)c2)C(=O)NC1=O (stereo unspecified),1.02 ± 0.13,0.886 ± 0.065,1.06 ± 0.11,1.03 ± 0.032,1.27 ± 0.2,1.49 ± 0.24,0.998 (active)

# From the supplement of paper PMC10646978
